Calls of active or inactive are those of the source.
What follows are compounds tested against NADPH oxidase 4 (Homo sapiens) (UniProt Q9NPH5) (assay: NOX4-dependent H2O2 signal modulators, primary screen, NOX inhibitor project, cell-based, HEK293-NOX4, tetracycline-induced, Amplex Red fluorescence (AID 1160)). Settings: 45 min, higher = more signal, called active from +8 up or from −8 down.
Sequence of NADPH oxidase 4 (Homo sapiens) (Q9NPH5 whole entry, looked up): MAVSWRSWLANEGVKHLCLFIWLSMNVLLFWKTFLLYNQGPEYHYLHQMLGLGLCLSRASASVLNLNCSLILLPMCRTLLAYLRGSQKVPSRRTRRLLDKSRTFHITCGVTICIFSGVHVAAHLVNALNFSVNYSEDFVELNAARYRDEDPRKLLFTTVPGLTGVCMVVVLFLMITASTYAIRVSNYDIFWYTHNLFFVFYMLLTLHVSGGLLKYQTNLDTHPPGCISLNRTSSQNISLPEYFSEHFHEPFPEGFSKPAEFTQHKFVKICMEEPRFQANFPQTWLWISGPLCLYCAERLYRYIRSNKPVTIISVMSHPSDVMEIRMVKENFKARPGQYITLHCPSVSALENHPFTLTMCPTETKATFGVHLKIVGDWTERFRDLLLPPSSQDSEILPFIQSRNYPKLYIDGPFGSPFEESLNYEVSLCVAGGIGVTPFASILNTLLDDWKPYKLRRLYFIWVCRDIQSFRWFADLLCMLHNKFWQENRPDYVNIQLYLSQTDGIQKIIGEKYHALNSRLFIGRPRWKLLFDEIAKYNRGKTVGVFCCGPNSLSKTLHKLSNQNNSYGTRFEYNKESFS

z-score, inactive:
CCOC(=O)[C@H](CC(C)C)NC(=O)CCC1CC(OC(=O)NCc2cccc3ccccc23)CC2(CCCC(COC(=O)NCCC(C)C)O2)O1 (some centres not stated) 0.777
CCOC(=O)[C@H](CC(C)C)NC(=O)CCC1CC(OC(=O)NCc2cccc3ccccc23)CC2(CCCC(COC(=O)NCC3CCCCC3)O2)O1 (some centres not stated) -1.93
CCC=CCCC(OC(=O)c1ccc(Br)cc1)C1=CCCCC1=O (configuration not stated) -0.534
Cc1cc2c(nc1C)CCCCN2CC(C)ON=C[C@@H](C)[C@H](OCc1ccccc1)C(C)C (some centres not stated) -0.45
CCOC(=O)[C@H](Cc1ccccc1)NC(=O)CCC1CC(OC(=O)NCc2cccc3ccccc23)CC2(CCCC(COC(=O)NCCC(C)C)O2)O1 (some centres not stated) 1.24
Cc1ccc(S(=O)(=O)n2c3ccccc3c3nnc(C(=O)c4ccccc4)nc32)cc1 0.179
COC(=O)NCC=Cc1nc(CCCO)co1 0.996
Cc1ccc(S(=O)(=O)N[C@H]2COC(=O)CC=C[C@H](C)[C@@H](NS(=O)(=O)c3ccc(C)cc3)COC(=O)CC=C[C@@H]2C)cc1 -1.92
O=C1[C@H]2[C@H]3[C@H](O)[C@H](O)CC(=NOCc4ccccc4)[C@@H]3CC[C@H]2C(=O)N1C[C@@H]1CCCO1 0.531
CCCCC#C[C@@H]1C=C[C@H](OC(C)=O)[C@@H](COC(C)=O)O1 1.05
Cc1cc2c(nc1C)CCCN2CC(O)CN1CCCc2nc(C)c(C)cc21 0.628
C#CCCCON=C1C[C@@H](O)[C@@H](O)[C@@H]2[C@@H]3C(=O)N(CC)C(=O)[C@@H]3CC[C@@H]12 0.764
CCOC(=O)CCN1C(=O)[C@H]2[C@H]3[C@H](O)[C@H](O)CC(=NNC(=O)OCc4ccccc4)[C@@H]3CC[C@H]2C1=O 0.0939
CC(C)(C)N1C(=O)[C@H]2[C@H]3[C@H](O)[C@H](O)CC(=NOCc4ccccc4)[C@H]3CC[C@H]2C1=O 0.991
C[C@H]1COC(=O)[C@@H]2CCCN2C(=O)[C@@H](C)COC(=O)[C@H](Cc2ccccc2)NC1=O -0.114
O=C1[C@H]2[C@H]3[C@H](O)[C@H](O)CC(=NO[C@@H]4O[C@H](CO)[C@@H](O)[C@H](O)[C@H]4O)[C@H]3CC[C@H]2C(=O)N1c1cccc(Oc2ccccc2)c1 0.325
CC(C)=CCCC(C)=CCON=C1C[C@@H](O)[C@@H](O)[C@@H]2[C@@H]3C(=O)N(Cc4ccccc4)C(=O)[C@@H]3CC[C@H]12 0.913
CC(C)(C)N1C(=O)[C@H]2[C@H]3[C@H](O)[C@H](O)CC(=O)[C@H]3CC[C@H]2C1=O -1.36
COc1ccc(O[C@H]2C=C[C@@H](c3ccccc3)O[C@@H]2COC(=O)CCC(C)=NO[C@@H]2O[C@H](COC(C)=O)[C@@H](OC(C)=O)[C@H](OC(C)=O)[C@H]2OC(C)=O)cc1 1.75
COc1ccc(COC(=O)NN=C2C[C@@H](O)[C@@H](O)[C@@H]3[C@@H]4C(=O)N(Cc5ccccc5)C(=O)[C@@H]4CC[C@H]23)cc1 0.954
COc1cc(O)c(C(=O)C=Cc2ccc3c(c2)OCO3)c(OC)c1 0.142
C#CCCCON=C1C[C@@H](O)[C@@H](O)[C@@H]2[C@@H]3C(=O)N(C(C)(C)C)C(=O)[C@@H]3CC[C@H]12 0.132
O=C(NN=C1C[C@@H](O)[C@@H](O)[C@@H]2[C@@H]3C(=O)N(C[C@@H]4CCCO4)C(=O)[C@@H]3CC[C@H]12)OCc1ccccc1 0.0865
COc1cccc([C@H]2Oc3ccc(OC)cc3C(=NO[C@@H](C)c3cn([C@H](CO)Cc4ccccc4)nn3)[C@@H]2O)c1 -0.424
O=C1[C@H]2[C@H]3[C@H](O)[C@H](O)CC(=NOCc4ccccc4)[C@H]3CC[C@H]2C(=O)N1Cc1ccc2c(c1)OCO2 -0.0657
CC(C)CON=C1C[C@@H](O)[C@@H](O)[C@@H]2[C@@H]3C(=O)N(C4CCCCC4)C(=O)[C@@H]3CC[C@H]12 -0.118
CC(C)(C)N1C(=O)[C@H]2[C@H]3[C@H](O)[C@H](O)CC(=NO[C@@H]4O[C@H](CO)[C@@H](O)[C@H](O)[C@H]4O)[C@H]3CC[C@H]2C1=O -0.912
COC(=O)[C@H](C)NC(=O)CCC1CC(OC(=O)NCCc2ccc(F)cc2)CC2(CCCC(COC(=O)NCCC(C)C)O2)O1 (some centres not stated) 0.302
CC(=O)Nc1ccc([C@@H]2N[C@H](C(=O)O)CC[C@H]2C)cc1 0.195
COc1ccc(O[C@H]2C=C[C@@H](c3ccccc3)O[C@@H]2CON=C(C)C)cc1 -0.311
CO[C@H]1COC(=O)[C@@H](Cc2ccccc2)NC(=O)[C@@H](C)COC(=O)CCC[C@@H]1C 0.533
CCOC(=O)NN=C1C[C@@H](O)[C@@H](O)[C@@H]2[C@@H]3C(=O)N([C@@H](C)c4ccccc4)C(=O)[C@@H]3CC[C@H]12 0.67
CO[C@H]1COC(=O)CCC[C@@H](C)[C@H](OC)COC(=O)[C@@H]2CCCN2C(=O)CC=C[C@@H]1C -0.00577
COc1cccc([C@H]2Oc3ccc(OC)cc3C(=NOC(C)CN3CCCCc4nc(C)c(C)cc43)[C@@H]2O)c1 (some centres not stated) -0.284
O=C1[C@H]2[C@H]3[C@H](O)[C@H](O)CC(=NOC[C@@H](O)COCc4ccco4)[C@H]3CC[C@H]2C(=O)N1Cc1ccccc1 0.967
COc1cccc([C@H]2Oc3ccc(OC)cc3C(=NOC[C@@H](O)[C@H]3O[C@@H]4OC(C)(C)O[C@@H]4[C@H]3O)[C@@H]2O)c1 -0.776
Cn1c(=O)n2n(c1=O)[C@H]1[C@H](O)[C@@H]3O[C@@H]3C(=NOCc3ccccc3)[C@H]1CC2 0.456
